We go through five molecules from PubChem BioAssay.

SMILES strings stand for the structures. Values joined by “and” are separate entries in the source; they are usually repeats but may differ in a detail not shown here. Equal values may be shown once. For some of these results: Entries with a potency or affinity are not part of this list. Active and inactive are the calls of the source.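 The calls were made as follows, unless noted: active = thallium flux through the channel raised or lowered by more than 3 SD from vehicle-only wells, actives on both sides; inactive = the rest.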

The nature of test [1]: blockers of polyQ-driven CASP3 activation – cell-based (AID 1583). The note with it: polyglutamine-induced caspase-3 activation, cell assay; stronger effect = higher value;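 tested at 10 µM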.
Test [2] can be described thus: yeast 75Q aggregation reduction – 75Q-TubU reporter (AID 1593). The settings on record: Yeast 75Q polyglutamine aggregation reporter.
Test [3] is described as follows: restoration of touch response, mutant HTT neurons – whole organism, C. elegans mechanosensory neurons, N-terminal huntingtin (AID 1599). The note with it: C. elegans polyQ-huntingtin mechanosensory neurons, stronger effect = higher value.
The nature of test [4]: blockers of cytochrome c efflux from mitochondria – biochemical, purified mitochondria (AID 1603).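 Also: mouse liver mitochondria challenged with calcium chloride; signal normalized to the plate average as 100%.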 The note with it: stronger effect = lower value.
Test [5] can be described thus: polyglutamine aggregate formation blockers (AID 1604). The settings on record: polyglutamine-induced protein aggregation inhibition assay; stronger effect = higher value; tested at 2.5 µM.
The nature of test [6]: glutamate transport activators, MN-1 cells, MN-1 cell line (AID 1612).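 Also: tested at 1 µM final; 0% = mean of DMSO vehicle wells on each plate; positive means more glutamate uptake than control and negative means less.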 The settings on record: MN-1 motor neuron cells, stronger effect = higher value.
The nature of test [7]: 75Q-TubH aggregate inhibition, S. cerevisiae, yeast (AID 1616). The note with it: S. cerevisiae 75Q-TubH polyglutamine aggregation suppression; stronger effect = higher value.
Test [8] in a line: compounds altering viability of human ES cells (AID 493140; call rule not given here;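 also: cells exposed to compounds for four days before counting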). The note with it: human embryonic stem cell survival screen; stronger effect = higher value.
The nature of test [9]: signal quenchers or enhancers, Cy5 substrate/SSB – biochemical, NIH Clinical Collection, E. coli SSB, artefact control for HCV NS3 helicase inhibitor project (AID 743268; call rule not given here). The note with it: Cy5-oligo bound E. coli SSB, fluorescence interference.
For test [10], the system named is Hepatitis C virus NS3 helicase. Description: blockers of NS3h binding to DNA – biochemical, fluorescence polarization, NIH Clinical Collection, primary screen (AID 743270; call rule not given here). The note with it: NS3 helicase binding to Cy5-dT15 DNA, stronger effect = higher value, concentration not given here.
The target of test [11] is Single-stranded DNA-binding protein (Escherichia coli (strain K12)) (UniProt P0AGE0). Kind of test: SSB-ssDNA binding inhibitors – biochemical, fluorescence polarization, NIH Clinical Collection, counter-screen for HCV NS3 helicase inhibitor project (AID 743271; in the data active = inhibition above about 28%). The settings on record: E. coli SSB-DNA binding, stronger effect = higher value, concentration not given here. (Polarisation of emitted light reports the rotation of a fluorescent probe.)

Test [12] in a line: compounds distorting NS3 helicase fluorescence signal – biochemical, NIH Clinical Collection, artefact control for HCV NS3 helicase inhibitor project (AID 743272; call rule not given here;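 also: HCV NS3 helicase with a Cy5 labelled single stranded DNA probe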). The settings on record: fluorescence interference counterscreen, HCV NS3 helicase assay; stronger effect = lower value.
The subject of the next test is R275C. Description: BK channel mutant inhibitors and activators – cell-based, U2OS BacMam, thallium flux, beta subunits, selectivity assay, profiling panel (AID 1259406).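 Also: initial slope of Thallos dye fluorescence rise after thallium is added; log ratio against the mean of 0.3% DMSO vehicle wells on the same plate.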 The note with it: U2OS BacMam BK variants, at 30 µM.
In another test the test system is R275C/beta1. Described as above. The note with it: U2OS BacMam BK variants, at 30 µM.
The next test concerns R275C/beta2Delta. Described as above. The note with it: U2OS BacMam BK variants, at 30 µM.
For the next test, the system named is R275C/beta4. Described as above. The note with it: U2OS BacMam BK variants, at 30 µM.
For a further test, the system named is R275C/Slo1WT/beta2. The description is as above. The note with it: U2OS BacMam BK variants, at 30 µM.
The nature of test [13]: galactose survival enhancers in mitochondrial complex I cybrids – cell-based, galactose medium, ATP luminescence, primary screen (AID 1645843;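 active = z-score of at least 1.8 in each of two replicates, scored against plate mean and spread of sample wells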;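 also: positive z means more ATP and so rescue of galactose-driven cybrid death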). The settings on record: complex I mutant cybrid cells, 72 h, stronger effect = higher value.
The nature of test [14]: viability loss with induced miR-34 in A549 – imaging, A549 dox-inducible miR-34, nuclei and caspase counts, primary screen (AID 1347080;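 active = compounds whose cell count with miR-34 switched on is under 0.7 times the count with it off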). The note with it: A549 miR-34 inducible, Hoechst nuclei count, 48 h.

`CN1C(C(=O)Nc2ccccn2)=C(O)c2ccccc2S1(=O)=O`: the inhibition in [1] is -2.37%; in test [10], 1.98% (inactive); in test [11] it was 1.44% (inactive). This molecule also registered a score in test [2] of 0.27. The rescue above control in test [3] came to 9.46. Besides, in test [4], the cytochrome c release ratio was determined as 1.16. The molecule also had an inhibition of aggregation in test [5] of 83.1%. Also, in test [6], the glutamate uptake change is -13.7%. For the same molecule, the aggregation suppression score in test [7] was 0.134. The survival in test [8] is 20 (inactive). The fluorescence ratio in [9] was 1.01 (inactive); in test [12] it was 0.98 (inactive). Further, the log fold change Tl+ flux in the test with R275C is 0.0414 (inactive); in the test on R275C/beta1, 0.0251 (inactive); with R275C/beta2Delta, -0.00889 (inactive); with R275C/beta4, 0.00622 (inactive); with R275C/Slo1WT/beta2 it was -0.000416 (inactive).
`Cc1noc(NS(=O)(=O)c2ccc(N)cc2)c1C`: the inhibition in test [1] was 16.5%. This molecule displayed a score in [2] of 1.57. Further, in test [3], the rescue above control was -13. Moreover, the cytochrome c release ratio in test [4] amounted to 0.89. Besides, the inhibition of aggregation in test [5] was determined as 1.83%. Moreover, the glutamate uptake change in test [6] is -4.32%. In [7], this molecule yielded an aggregation suppression score of 1.13. Further, the survival in test [8] is 8.25 (inactive). For the same molecule, in test [13], the z-score is -0.585 (inactive) and 0.925 (inactive). Besides, the log fold change Tl+ flux is -0.023 (inactive) in the test with R275C; -0.0138 (inactive) in the test with R275C/beta1; 0.00261 (inactive) in the test on R275C/beta2Delta; -0.0229 (inactive) in the test on R275C/beta4; -0.0743 (inactive) with R275C/Slo1WT/beta2.
Consider `c1ccc(CC2=NCCN2)cc1`, for which the inhibition is 7.62% in [1], -2.27% (inactive) in test [10] and -0.48% (inactive) in test [11]. Also, the score in [2] turned out to be 1.26. Also, the rescue above control in test [3] was -6.48. Also, the cytochrome c release ratio in test [4] is 1.14. The same molecule displayed an inhibition of aggregation in [5] of 87%. For the same molecule, the glutamate uptake change in [6] came out at 1.58%. In test [7], this molecule came in with an aggregation suppression score of 1.3. The survival in [8] was 21.6 (inactive). Also, the fluorescence ratio in test [9] is 1.05 (inactive); in [12], 1.01 (inactive). In addition, the z-score in test [13] was 0.495 (inactive). Further, the log fold change Tl+ flux in the test on R275C is -0.0482 (inactive); with R275C/beta1 it was 0.0322 (inactive); in the test with R275C/beta2Delta, -0.00877 (inactive); with R275C/beta4, 0.0215 (inactive); in the test with R275C/Slo1WT/beta2, 0.0521 (inactive).
Take `CN(C)CCCN1c2ccccc2CCc2ccc(Cl)cc21`: the inhibition in [1] was -18.9%; in test [10] it was -3.18% (inactive); in test [11], 0.29% (inactive). The score in [2] amounted to 0.98. Moreover, in test [4], the cytochrome c release ratio stood at 1.15. In [5], this molecule showed an inhibition of aggregation of 66.7%. Further, the glutamate uptake change in [6] was determined as 6.78%. This molecule showed an aggregation suppression score in test [7] of 0.939. In addition, in test [8], the survival was 4.17 (inactive). In addition, the fluorescence ratio in test [9] and in test [12] was 1 (inactive) each time. The z-score in test [13] is -1.52 (inactive) and -1.25 (inactive) and -0.78 (inactive). For the same molecule, the log fold change Tl+ flux was 0.0284 (inactive) in the test with R275C; 0.00748 (inactive) in the test with R275C/beta1; -0.0594 (inactive) in the test on R275C/beta2Delta; 0.278 (active) in the test on R275C/beta4; -0.0809 (inactive) with R275C/Slo1WT/beta2.
Regarding `N=C(N)c1ccc(OCCCCCOc2ccc(C(=N)N)cc2)cc1`, the inhibition in test [1] is -13.3%. The molecule further gave a score in test [2] of 0.69. In [3], this molecule returned a rescue above control of 0. Moreover, the cytochrome c release ratio in test [4] worked out at 2.1. In addition, the inhibition of aggregation in test [5] worked out at 62.8%. For the same molecule, the glutamate uptake change in [6] was 6.93%. Moreover, the aggregation suppression score in test [7] turned out to be 0.265. For the same molecule, the survival in test [8] was 0.583 (inactive). Further, the fold change is 0.873 (inactive) and 0.95 (inactive) and 1.08 (inactive) in test [14] (stronger effect = lower value, cell number ratio, induced over uninduced); 1.42 and 0.678 and 1.37 in [14] (measured here: relative caspase fold change +Dox/-Dox). Besides, the cell count in test [14] (measured here: total cells with miR-34 induction, stronger effect = lower value) was 4130 and 4260 and 6460; in test [14] (measured here: total cells without miR-34 induction) it was 4730 and 4480 and 6000. The z-score in test [13] is -0.685 (inactive).

In general, inhibition refers to the change of the read-out against control, counted positive when it falls.
